# Data: the supplement of paper PMC8728848
# The full list was thinned out, with the strongest signals kept by preference.
# B1: B725 (Bifidobacterium sp) (protein)
# chain: MNNTTRAVIATAAIGALLIPLAGCGNTTTSSGKTELTVWSWDASIDRAAKSFMKANPDITVKVSNVGSTEETYTALNNAAQAGSGLPDVTLIEYLAIPQFVHSDTLMDLSKVYNTAKLKDTFTPGTWNSVNINGGLYAMPADSGPMAYFYDKDVFDKAGISEPPTTWDEFYEDAKKIRATGSYITSDSGDAGLFNAMMWAMGGHAYKLNDDKLTINIAKDKGAQRFMDLWQKMRDEDLIDVHTKTWTDDWMKSLGDGSIASLISGAWMANNLLQGVPQATGKFRVALLPTIDGTPINGEYGGSGLAITKKIPDGKLDAAKKFVEYVTTNDEGIDARVSNGSFPATTKTLNQKDFLAKTTLRNTDGSDNEFFGGQKYNEIFSQAAKDVTGKWEFLPFEPYARSVYNDNMGSFFAGKTSFRTAADNWQKALKDYAKDQGFTVQ
# Legend:
# Experiment in all cases: glycan array binding signal (z-score within array); higher = stronger binding
# Details in all cases: glycan notation: IUPAC condensed, linker removed
# [1] = molecular target: Gal(b1-4)GlcNAc(b1-3)GalNAc
# Outline: (§1)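 The binding signal is a Z-score computed within each array and averaged over linkers. Arrays of the same protein sequence at different concentrations or buffers were also averaged together. Data originate from 3228 arrays in the Consortium for Functional Glycomics database, kept only where the protein sequence was available.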
# Gal6S(b1-3)GlcNAc = molecular target: Gal6S(b1-3)GlcNAc
# Outline: as §1
# [2] = molecular target: GalNAc(a1-3)GalNAc(b1-3)Gal(a1-4)Gal(b1-4)Glc
# Outline: as §1
# Glc(b1-6)Glc = molecular target: Glc(b1-6)Glc
# Outline: as §1
# GlcNAc(b1-3)Fuc = molecular target: GlcNAc(b1-3)Fuc
# Outline: as §1
# [3] = molecular target: GlcNAc(b1-3)Gal(b1-4)GlcNAc(b1-2)Man(a1-3)[GlcNAc(b1-3)Gal(b1-4)GlcNAc(b1-2)Man(a1-6)]Man(b1-4)GlcNAc(b1-4)[Fuc(a1-6)]GlcNAc
# Outline: as §1
# [4] = molecular target: GlcNAc(b1-3)Gal(b1-4)GlcNAc(b1-3)Gal(b1-4)GlcNAc(b1-2)Man(a1-3)[GlcNAc(b1-3)Gal(b1-4)GlcNAc(b1-3)Gal(b1-4)GlcNAc(b1-2)Man(a1-6)]Man(b1-4)GlcNAc(b1-4)[Fuc(a1-6)]GlcNAc
# Outline: as §1
# [5] = molecular target: GlcNAc(b1-3)Gal(b1-4)GlcNAc(b1-3)Gal(b1-4)GlcNAc(b1-2)[GlcNAc(b1-3)Gal(b1-4)GlcNAc(b1-3)Gal(b1-4)GlcNAc(b1-6)]Man(a1-6)[GlcNAc(b1-3)Gal(b1-4)GlcNAc(b1-3)Gal(b1-4)GlcNAc(b1-2)Man(a1-3)]Man(b1-4)GlcNAc(b1-4)[Fuc(a1-6)]GlcNAc
# Outline: as §1
# [6] = molecular target: GlcNAc(b1-3)Gal(b1-4)GlcNAc(b1-3)Gal(b1-4)GlcNAc(b1-3)Gal(b1-4)GlcNAc(b1-3)Gal(b1-4)GlcNAc(b1-2)Man(a1-3)[GlcNAc(b1-3)Gal(b1-4)GlcNAc(b1-3)Gal(b1-4)GlcNAc(b1-3)Gal(b1-4)GlcNAc(b1-3)Gal(b1-4)GlcNAc(b1-2)Man(a1-6)]Man(b1-4)GlcNAc(b1-4)[Fuc(a1-6)]GlcNAc
# Outline: as §1
# GlcNAc(b1-3)Man = molecular target: GlcNAc(b1-3)Man
# Outline: as §1
# [7] = molecular target: Neu5Ac(a2-3)Gal(b1-3)GalNAc(b1-3)Gal(a1-4)Gal(b1-4)Glc
# Outline: as §1
# Neu5Ac(a2-3)Gal(b1-4)Glc = molecular target: Neu5Ac(a2-3)Gal(b1-4)Glc
# Outline: as §1
# [8] = molecular target: Neu5Ac(a2-3)Gal(b1-4)GlcNAc(b1-2)Man
# Outline: as §1
# [9] = molecular target: Neu5Ac(a2-3)Gal(b1-4)GlcNAc(b1-3)Gal(b1-4)GlcNAc(b1-3)Gal(b1-4)GlcNAc(b1-2)Man(a1-3)[Neu5Ac(a2-3)Gal(b1-4)GlcNAc(b1-3)Gal(b1-4)GlcNAc(b1-3)Gal(b1-4)GlcNAc(b1-2)Man(a1-6)]GalNAc
# Outline: as §1
# Neu5Ac(a2-6)Gal = molecular target: Neu5Ac(a2-6)Gal
# Outline: as §1
# [10] = molecular target: Neu5Ac(a2-6)Gal(b1-3)GlcNAc(b1-3)[Gal(b1-4)GlcNAc(b1-6)]Gal(b1-4)Glc
# Outline: as §1
# [11] = molecular target: Neu5Ac(a2-6)Gal(b1-4)GlcNAc(b1-2)Man(a1-3)[GlcNAc(b1-4)][Neu5Ac(a2-6)Gal(b1-4)GlcNAc(b1-2)Man(a1-6)]Man(b1-4)GlcNAc(b1-4)GlcNAc
# Outline: as §1
# [12] = molecular target: Neu5Ac(a2-6)Gal(b1-4)GlcNAc(b1-2)Man(a1-3)[Neu5Ac(a2-6)Gal(b1-4)GlcNAc(b1-2)Man(a1-6)]Man(b1-4)GlcNAc(b1-4)[Fuc(a1-6)]GlcNAc
# Outline: as §1
# [13] = molecular target: Neu5Ac(a2-6)Gal(b1-4)GlcNAc(b1-2)[Neu5Ac(a2-6)Gal(b1-4)GlcNAc(b1-4)]Man(a1-3)[GlcNAc(b1-4)][Neu5Ac(a2-6)Gal(b1-4)GlcNAc(b1-4)Man(a1-6)]Man(b1-4)GlcNAc(b1-4)GlcNAc
# Outline: as §1
# [14] = molecular target: Neu5Ac(a2-6)Gal(b1-4)GlcNAc(b1-3)Gal(b1-4)GlcNAc(b1-3)GalNAc
# Outline: as §1
# Neu5Ac(a2-8)Neu5Ac = molecular target: Neu5Ac(a2-8)Neu5Ac
# Outline: as §1
# [15] = molecular target: Neu5Ac(a2-8)Neu5Ac(a2-3)Gal(b1-3)GalNAc(b1-4)[Neu5Ac(a2-8)Neu5Ac(a2-3)]Gal(b1-4)Glc
# Outline: as §1
# [16] = molecular target: Neu5Gc(a2-8)Neu5Gc(a2-3)Gal(b1-4)GlcNAc(b1-3)Gal(b1-4)GlcNAc
# Outline: as §1
binder,measurement,setting,value
B1,glycan array binding signal (z-score),[1],0.358
same,glycan array binding signal (z-score),Gal6S(b1-3)GlcNAc,-0.217
same,glycan array binding signal (z-score),[2],-0.209
same,glycan array binding signal (z-score),Glc(b1-6)Glc,-0.219
same,glycan array binding signal (z-score),GlcNAc(b1-3)Fuc,-0.207
same,glycan array binding signal (z-score),[3],-0.131
same,glycan array binding signal (z-score),[4],-0.216
same,glycan array binding signal (z-score),[5],-0.203
same,glycan array binding signal (z-score),[6],0.138
same,glycan array binding signal (z-score),GlcNAc(b1-3)Man,-0.204
same,glycan array binding signal (z-score),[7],-0.221
same,glycan array binding signal (z-score),Neu5Ac(a2-3)Gal(b1-4)Glc,-0.228
same,glycan array binding signal (z-score),[8],-0.207
same,glycan array binding signal (z-score),[9],-0.042
same,glycan array binding signal (z-score),Neu5Ac(a2-6)Gal,-0.222
same,glycan array binding signal (z-score),[10],-0.205
same,glycan array binding signal (z-score),[11],-0.227
same,glycan array binding signal (z-score),[12],-0.217
same,glycan array binding signal (z-score),[13],-0.212
same,glycan array binding signal (z-score),[14],-0.214
same,glycan array binding signal (z-score),Neu5Ac(a2-8)Neu5Ac,-0.215
same,glycan array binding signal (z-score),[15],-0.2
same,glycan array binding signal (z-score),[16],-0.198
